Laboratory results reported in PubChem BioAssay AID651965 (National Center for Advancing Translational Sciences (NCATS), 2013).
About 6,400 (1.9%) of roughly 340,000 compounds were called active. Inconclusive results (about 4%) are left out. Calls come from the whole dose curve; as a rule, active = well fitted falling curve with a large enough effect; inconclusive = small, poorly fitted or top-dose-only effect; inactive = no such curve, though single readings can be large or run the other way. Many of the other results were omitted from the sample, so actives are more common in it than they were.

Target: ATP-dependent Clp protease proteolytic subunit (Bacillus subtilis (strain 168)) (UniProt P80244)
Assay: qHTS Assay for Activators of ClpP; note: the source files actives as falling curves though it sought activators and does not explain the sign; nearly all actives have a fitted effect of over 65% in size
Conditions: purified B. subtilis ClpP, FRET peptide cleavage, 20 min; series mostly up to 57.5 µM; activity change, negative = active: at the top concentration
Procedure, shortened: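 Buffer: 100 mM Tris/HCl pH8, 100 mM KCl, 0.05% low protease BSA, 2.5% glycerol, 0.01% Tween-20. ClpP 10 microg/mL final; 20 min RT; delta FRET normalized to ADEP and DMSO controls.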
Potency is the fitted concentration of half-maximal effect.

Sequence of ATP-dependent Clp protease proteolytic subunit (Bacillus subtilis (strain 168)) (P80244 whole entry, looked up): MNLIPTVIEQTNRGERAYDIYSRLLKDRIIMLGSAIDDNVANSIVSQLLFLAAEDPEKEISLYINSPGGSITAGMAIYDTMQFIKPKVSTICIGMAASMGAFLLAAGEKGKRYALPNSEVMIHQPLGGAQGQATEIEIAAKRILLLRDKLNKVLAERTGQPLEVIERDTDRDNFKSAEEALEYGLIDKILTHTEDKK

Row | SMILES | activity change, negative = active | Potency
1 | COc1ccc(NC(=O)CN2CCN(S(=O)(=O)c3ccc(F)cc3)CC2)cc1Cl | 3.19% (inactive) | –
2 | O=C(Nc1cccc(C(=O)O)c1)/C(=C\c1ccccc1)NC(=O)c1ccc(Br)o1 | -1.89% (inactive) | –
3 | COc1cccc2c(=O)n(CC(=O)N3CCCCCC3)ccc12 | 4.01% (inactive) | –
4 | Cc1cc(=O)oc2ccc(OCC(=O)O)cc12 | – | 31.6 µM (active)
5 | COCCNC(=O)CSc1nc(N)c(NC(=O)c2ccco2)c(=O)[nH]1 | 1.56% (inactive) | –
6 | CCn1c(C)cc(=O)cc1-c1ccc(Cl)cc1 | 0.84% (inactive) | –
7 | CC(=O)Nc1ccc(NC(=O)CN2CCCC(C)C2)c(Cl)c1 (stereo not drawn) | -3.9% (inactive) | –
8 | COc1cccc(-c2cc3nc(NCc4ccccc4OC)n(C)c(=O)c3s2)c1 | 4.47% (inactive) | –
9 | Cc1ccc(-c2ccc(CN3C(C(C)C)C(=O)N(Cc4cn(CCC5OCCO5)nn4)CCS3(=O)=O)cc2)cc1 (stereo not drawn) | -0.425% (inactive) | –
10 | COc1cccc(NC(=S)NCc2ccccn2)c1 | 1.22% (inactive) | –
11 | Cc1nn(-c2ccccc2)nc1C(=O)OCC(=O)N1CCCCC1C (stereo not drawn) | – | 10 µM (active)
12 | O=C(Nc1ccc(Cl)cc1)c1csc([C@H]2C[C@H](O)[C@@H](CO)O2)n1 | 0.0111% (inactive) | –
13 | O=C(Nc1ccn(Cc2ccccc2F)n1)c1ccc(COc2ccc(Cl)cc2Cl)o1 | -17.4% (inactive) | –
14 | COc1ccc(NC(=O)CSc2nc3ccccc3[nH]2)cc1 | -0.614% (inactive) | –
15 | Cc1nccn1-c1ccc(NC(=O)[C@H]2O[C@@H](n3cnc4c(N)ncnc43)[C@H](O)[C@@H]2O)cc1 | 1.51% (inactive) | –
16 | COc1cccc(NC(=O)C2(C)CCN2Cc2ccccc2Cl)c1 (stereo not drawn) | -0.477% (inactive) | –
17 | COc1ccc(NC(=O)C2(C)Cc3c(-c4ccc(C(N)=O)cc4)ccnc3O2)cc1 (stereo not drawn) | -2.25% (inactive) | –
18 | O=C(c1cc(C2CCCCN2S(=O)(=O)c2ccccc2)on1)N1CCOCC1 (stereo not drawn) | -0.363% (inactive) | –
19 | CCC(C)Nc1oc(-c2ccc(COc3ccc(Cl)cc3)o2)nc1C#N (stereo not drawn) | – | 28.2 µM (active)
20 | CCc1nc2ccc(C(=O)N3CCC(O)(Cc4ccccc4)CC3)cn2c1N(C)C(=O)Cc1ccccc1 | -3.8% (inactive) | –
21 | CN1OC[C@@H]2CN(C(=O)C(C)(C)C)[C@H](c3ccc(-n4ccnc4)cc3)C[C@@H]21 | -0.0839% (inactive) | –

Row | SMILES | activity change, negative = active | Potency
22 | CCc1nc2c(OCCOc3ccccc3)cccn2c1N(C)C(=O)c1ccccc1F | -3.73% (inactive) | –
23 | O=C(CSc1nnc(-c2ccoc2)o1)N1CCOCC1 | -2.09% (inactive) | –
24 | Cc1ccccc1OCC(=O)Nc1ccc(S(=O)(=O)N2CCOCC2)cc1 | -1.93% (inactive) | –
25 | CC1(C(=O)Nc2cccc3cccnc23)CCN1C(=O)CCC1CCCC1 (stereo not drawn) | -4.78% (inactive) | –
26 | COC(=O)CSc1nc(C)c2ccc(OC)cc2n1 | – | 25.1 µM (active)
27 | COc1ccccc1NC(=O)CN1CCN(S(=O)(=O)c2ccc(Br)cc2)CC1 | -12.3% (inactive) | –
28 | COc1ccc(CCNC(=O)c2ccc3c(c2)sc2nc(-c4ccc(C)cc4)cn23)cc1OC | – | 3.16 µM (active)
29 | Cc1ccc(C(=O)NC(=S)NCCN2CCOCC2)cc1 | – | 28.2 µM (active)
30 | COCCCNC(=O)c1cccc2c(-c3ccc(O)c(OC)c3)coc12 | 0.962% (inactive) | –
31 | COCCN(Cc1ccco1)C(=O)Cn1ncc2c([nH]c3ccccc32)c1=O | 4.44% (inactive) | –
32 | O=c1oc2cc(O)ccc2cc1-c1ccc(F)cc1 | – | 14.1 µM (active)
33 | COc1ccc2c(CN3CCN(S(=O)(=O)c4cccs4)CC3)cc(=O)oc2c1 | -14.2% (inactive) | –
34 | COc1ccc(Cn2ccnc2SCC(=O)NCc2ccco2)cc1 | -2.28% (inactive) | –
35 | CCOc1ccc(-c2cc3nc(C4CCN(C(=O)OC(C)(C)C)CC4)c(C(=O)Nc4cccc(CC)c4)cn3n2)cc1 | 4.44% (inactive) | –
36 | CC(=O)NC(c1ccccc1)c1nc(-c2cccc(C(C)C)c2)cs1 (stereo not drawn) | 1.12% (inactive) | –
37 | [O-][n+]1onc2c1CCc1[nH]c(-c3ccccc3)nc1-2 | – | 28.2 µM (active)
38 | Cc1nn(Cc2ccccc2)c(Cl)c1C(=O)OC1CCOC1=O (stereo not drawn) | 0.992% (inactive) | –
39 | CCOc1ccc(S(=O)(=O)NCCC(=O)NCC2CCCO2)cc1 (stereo not drawn) | -0.322% (inactive) | –
40 | O=C(c1ccc(CSc2ccccc2)cc1)N1CCCCCC1 | 3.91% (inactive) | –
41 | COc1cc(N)c(Cl)cc1C(=O)OCC(=O)c1ccc2c(c1)NC(=O)CO2 | – | 14.1 µM (active)
42 | CN(Cc1ccccc1F)c1cc2c(c3c1ccn3C)C1CCC2O1 (stereo not drawn) | -8.78% (inactive) | –

Row | SMILES | activity change, negative = active | Potency
43 | C=CCc1cccc2cc(C(=O)OCC)c(=O)oc12 | – | 35.5 µM (active)
44 | O=C(COC(=O)CCCN1C(=O)c2cccc3cccc(c23)C1=O)NC1CCS(=O)(=O)C1 (stereo not drawn) | – | 31.6 µM (active)
45 | Cc1ccc(S(=O)(=O)N[C@H]2CCC[C@@H]2O)cc1 | 0.149% (inactive) | –
46 | Nc1[nH]c(C(=O)c2ccccc2)c(-c2ccncc2)c1C(=O)NCc1cccc2ccccc12 | 0.831% (inactive) | –
47 | COc1cccc(-c2cc(NC(C)=O)c3ncc(-c4cccc(C(C)=O)c4)n3c2)c1 | -4.01% (inactive) | –
48 | O=C(O)C1=C/C(=C/C=[N+]2c3cc(O)c(O[C@H]4OC(CO)[C@@H](O)[C@@H](O)[C@@H]4O)cc3C[C@@H]2C(=O)[O-])C[C@H](C(=O)O)N1 (stereo partly drawn) | -1.44% (inactive) | –
49 | N#CCCN(C(=O)COC(=O)c1ccc(S(=O)(=O)N2CCCCCC2)cc1)c1ccccc1 | 1.35% (inactive) | –
50 | O=C(c1ccccc1)N1CCN(c2cc(-c3ccccc3)nc3cc(-c4cccc(Cl)c4)nn23)CC1 | -45.3% (inactive) | –
51 | O=C1/C(=C/c2ccc3c(c2)OCO3)CCC/C1=C\c1ccc2c(c1)OCO2 | – | 28.2 µM (active)
52 | Cc1cc(C)c(C2C3=C(Nc4c2c(C)nn4-c2ccccn2)c2ccccc2C3=O)c(C)c1 (stereo not drawn) | -1.74% (inactive) | –
53 | CCN1CCCC1CNc1ncnc2c1[nH]c1ccc(F)cc12 (stereo not drawn) | – | 28.2 µM (active)
54 | CC(C)(C)C1CCC(=NNC(=O)c2ccc(Br)o2)CC1 (stereo not drawn) | -0.0122% (inactive) | –
55 | CCc1ccc([C@@H]2CC(=O)[C@@H]3CN(S(=O)(=O)c4ccc(C)cc4)[C@H](c4ccc(Cl)cc4)C[C@@H]3N2S(=O)(=O)c2ccc(C)cc2)cc1 | -0.494% (inactive) | –
56 | COc1ccc2nc(C)cc(Nc3cccc(C(=O)O)c3)c2c1 | 1.33% (inactive) | –
57 | CCOCCCNC(=O)c1cn(CC)c2ccc(S(=O)(=O)N3CCc4ccccc4C3)cc2c1=O | -0.751% (inactive) | –
58 | COc1cc2c(=O)n(C)c3ccccc3c2cc1OC | -13.6% (inactive) | –
59 | CCc1cc(C(=O)N(CC)CC(=O)Nc2c(F)cccc2F)sc1C | -1.44% (inactive) | –
60 | CN(CCO)C(=O)c1nc[nH]c1C(=O)N(C)Cc1ccccc1 | 2.81% (inactive) | –
61 | CCOc1ccc(CNC(=O)C2CCC(=O)N2C2CCCC2)cc1OC (stereo not drawn) | 0.407% (inactive) | –
62 | O=C(OCC(=O)N1CCN(C(=O)c2ccco2)CC1)c1cccc(O)c1 | -2.53% (inactive) | –
63 | Cc1ccc(S(=O)(=O)NN=C2CC(C)(C)CC(=O)C2(C)C)cc1 | -0.103% (inactive) | –
